Results filed as inconclusive are left out. A number with no mark means an inactive call. The source made the active and inactive calls. The call rests on the fitted dose curve; in most records, active means well fitted curve in the direction sought with a large enough effect; inconclusive means small, poorly fitted or top-dose-only effect, or another doubt; inactive means no such curve, though single readings can be large; an effect the other way counts as inactive or inconclusive. Peptide text beside a SMILES is read from it.
Test: qHTS assay to identify small molecule inhibitors of chordoma cells - UCH-1 (AID 1259355); further: nearly all actives have a fitted effect of over 55% in size; further: potency means the concentration at half of the fitted maximal effect
Details: UCH-1 chordoma viability, CellTiter-Glo, 48 h, combination, with auranofin plus four topoisomerase inhibitors; series mostly up to 46.1 µM; activity, negative = inhibition: at the top concentration
Summary of the method: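 Screening used approved and investigational drugs in 15-point titration against 800 seeded cells per well. A fixed combination of auranofin with camptothecin, doxorubicin, rubitecan and topotecan followed compound addition, and growth was scored by CellTiter-Glo after 48hr.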
On the % scale 0 is the no-effect control and ±100 the full control effect.

Point of comparison: `Cc1cc(CC(C)CC(C)(C)C)n(O)c(=O)c1` (centres undefined) (tested in a mixture with another compound), “activity, negative = inhibition” value -9.36%. Against it:
- O=C(O)CN(CCN(CC(=O)O)CC(=O)O)CC(=O)O — lower, -17.4%
- CN1CCC(CN2c3ccccc3Sc3ccccc32)C1 (centres undefined) — lower, -20.2%
- CCOC(=O)C1=CC2(CC)CCCN3CCc4c(n1c1ccccc41)C32 (centres undefined) — lower, -21.2%
- Clc1cc(Cl)c(OCC#CI)cc1Cl — lower, -15%
- Oc1cc(O)c2c(c1)OC(c1ccc(O)c(O)c1)C(O)C2 (centres undefined) — lower, -17.1%
- CCCCCCOc1ccc(C(=N)N(CCCC)CCCC)c2ccccc12 — higher, -7.77%
- CC(=O)N[C@@H](CC(=O)O)C(=O)N[C@@H](CCC(=O)O)C(=O)O (Ac-Asp-Glu-OH) — higher, 2.19%
- CC(Cc1ccc(O)c(O)c1)C(C)Cc1ccc(O)c(O)c1 (centres undefined) — higher, -7.63%
- CN=C(NC#N)Nc1ccc(C2=NNC(=O)C[C@@H]2C)cc1 — lower, -15.6%
- Cc1c(C)c2c(c(C)c1O)CC[C@@](C)(CCC[C@@H](C)CCC[C@@H](C)CCCC(C)C)O2 — higher, 4%
- COC(=O)CCC(=O)CN — lower, -24%
- NC1C2CN(c3nc4c(cc3F)c(=O)c(C(=O)O)cn4-c3ccc(F)cc3F)CC12 (centres undefined) — lower, -20.4%
- CO/N=C(\C(=O)N[C@@H]1C(=O)N2C(C(=O)O)=C(CSc3cnns3)CS[C@H]12)c1csc(N)n1 — lower, -12.1%
- CC1(C)S[C@@H]2[C@H](NC(=O)C(C(=O)O)c3ccsc3)C(=O)N2[C@H]1C(=O)O (some centres undefined) — higher, 2.35%
- Cc1cn([C@H]2C[C@H](O)[C@@H](CO)O2)c(=O)[nH]c1=O — lower, -23.6%
- CCCCCCC(O)C/C=C/CCCCCCCC(=O)O (centres undefined) — lower, -12.1%
- NC(=O)c1ncn(C2OC(CO)C(O)C2O)n1 (centres undefined) — higher, 11.5%
- CCC1OC(=O)C[C@@H](O)[C@H](C)[C@@H](O[C@@H]2O[C@H](C)C[C@H](N(C)C)[C@H]2O)[C@@H](CC=O)C[C@@H](C)C(=O)/C=C/[C@]2(C)OC2C1C (some centres undefined) — lower, -13.7%
- CCOc1ccc(N=Nc2ccc(N)cc2N)cc1 — lower, -22.3%
- CCCC(=O)Nc1ncnc2c1ncn2C1OC2COP(=O)(O)OC2C1OC(=O)CCC (centres undefined) — lower, -10.6%

Point of comparison: `CNC(C)[C@@H]1CC[C@@H](N)[C@@H](O[C@H]2[C@H](O)[C@@H](O[C@H]3OC[C@](C)(O)[C@H](NC)[C@H]3O)[C@H](N)C[C@@H]2N)O1` (some centres undefined), “activity, negative = inhibition” value -24.3% [at 20.6 µM]. Against it:
- CCC(=O)O[C@@H]1CC(=O)O[C@H](C)C/C=C/C=C/[C@H](O)[C@H](C)C[C@H](CC=O)[C@H](O[C@@H]2O[C@H](C)[C@@H](O[C@H]3C[C@@](C)(O)[C@@H](OC(=O)CC)[C@H](C)O3)[C@H](N(C)C)[C@H]2O)[C@H]1OC — higher, -14.4% [at 20.6 µM]
- CC[N+](CC)(CC)CCC(O)(c1ccccc1)C1CCCCC1 (centres undefined) — higher, -2.5% [at 20.6 µM]
- CO[C@H]1C[C@H](O[C@H]2[C@H](C)[C@@H](O[C@@H]3O[C@H](C)C[C@H](N(C)C)[C@H]3OC(C)=O)[C@@H](C)C[C@]3(CO3)C(=O)[C@H](C)[C@@H](OC(C)=O)[C@@H](C)[C@@H](C)OC(=O)[C@@H]2C)O[C@@H](C)[C@@H]1OC(C)=O — higher, -19% [at 20.6 µM]
- CC[N+](C)(C)Cc1ccccc1Br — higher, -22.4% [at 20.6 µM]
- CC(C)(C)C(=O)OCOC(=O)[C@@H]1N2C(=O)[C@@H](N=CN3CCCCCC3)[C@H]2SC1(C)C — higher, 12.2% [at 20.6 µM]

In the case of `CCCCC(=O)OCC(=O)[C@]1(O)Cc2c(O)c3c(c(O)c2[C@@H](O[C@H]2C[C@H](NC(=O)C(F)(F)F)[C@H](O)[C@H](C)O2)C1)C(=O)c1c(OC)cccc1C3=O`, the Potency is reported as 6.31 µM (active).
With `O=S(=O)(O)c1cc(O)c2c(N=Nc3ccc(Nc4ccccc4)c4c(S(=O)(=O)O)cccc34)cc(S(=O)(=O)O)cc2c1` the Potency was 15.8 µM (active).

Test: qHTS assay to identify small molecule inhibitors of chordoma cells - UCH-2 (AID 1259356)
Details: UCH-2 chordoma viability, CellTiter-Glo ATP luminescence, 48 h; series mostly up to 46.1 µM; activity change, negative = inhibition: at the top concentration

Point of comparison: `Cc1cn([C@H]2C[C@H](O)[C@@H](CO)O2)c(=O)[nH]c1=O`, “activity change, negative = inhibition” value -16.3%. Against it:
- CCOC(C)=O — higher, 2.97%
- CO[C@H]1C=CO[C@@]2(C)Oc3c(C)c(O)c4c(O)c(c(/C=N/N5CCN(C6CCCC6)CC5)c(O)c4c3C2=O)NC(=O)/C(C)=C\C=C[C@H](C)[C@H](O)[C@@H](C)[C@@H](O)[C@@H](C)[C@H](OC(C)=O)[C@@H]1C — higher, 2.38%
- COCC(=O)Nc1cc(Sc2ccccc2)ccc1N=C(NC(=O)OC)NC(=O)OC — higher, -12.6%
- Clc1cc(Cl)c(OCC#CI)cc1Cl — higher, 5.07%
- CCC1OC(=O)C[C@@H](O)[C@H](C)[C@@H](O[C@@H]2O[C@H](C)C[C@H](N(C)C)[C@H]2O)[C@@H](CC=O)C[C@@H](C)C(=O)/C=C/[C@]2(C)OC2C1C (some centres undefined) — lower, -29.2%
- CCOc1ccc(N=Nc2ccc(N)cc2N)cc1 — lower, -16.4%

Point of comparison: `CC[N+](C)(C)Cc1ccccc1Br`, “activity change, negative = inhibition” value -4.61% [at 20.6 µM]. Against it:
- CCC(=O)O[C@@H]1CC(=O)O[C@H](C)C/C=C/C=C/[C@H](O)[C@H](C)C[C@H](CC=O)[C@H](O[C@@H]2O[C@H](C)[C@@H](O[C@H]3C[C@@](C)(O)[C@@H](OC(=O)CC)[C@H](C)O3)[C@H](N(C)C)[C@H]2O)[C@H]1OC — higher, 7.16% [at 20.6 µM]
- CC[N+](CC)(CC)CCC(O)(c1ccccc1)C1CCCCC1 (centres undefined) — higher, 5.46% [at 20.6 µM]

Reference: PubChem BioAssay (NCATS)
